From PubChem BioAssay (NCI)
Compounds without any hit were thinned out: in the full panel of roughly 83,000, 20% have a hit.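 Each cell line was grown in a 96-well plate and treated with one concentration of compound for 48 hours. Values below 10 were considered active.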 Activity calls are given as the source filed them.

Test system: SK-MEL-28 melanoma
Assay: NCI-60 one-dose screen, 48 h (100 = growth as untreated, 0 = no growth, -100 = all killed)
Conditions: 10 µM unless noted
Description: Growth inhibition of the SK-MEL-28 human tumor cell line is measured as a screen for anti-cancer activity. Cells are grown in 96 well plates and exposed to the test compound for 48 hours. Compounds are tested at a single concentration, which is 10^-5 M for most compounds. The reported endpoint is percent growth (GI% or GIPRCNT), where numbers from 0 - 100% represent growth inhibition, and numbers from -100% - 0 represent cell death. For example, a value of 40 represents 60% growth inhibition. A value of 0 means no net growth occurred over the course of the experiment. A value of -40 indicates 40% of cells at the beginning of the experiment died by the end of the experiment. A value of -100 means all cells are dead at the end of the experiment.
NCI-60 Human Tumor Cell Lines Screen was performed using the standard one-dose NCI protocol, which is described in more detail at https://dtp.cancer.gov/discovery_development/nci-60/default.htm.
Compounds with GIPRCNT values below 10 were considered active. Activity score was based on GIPRCNT using the following formula: […]
Score is 0 for GIPRCNT values of 100 or above, 50 for GIPRCNT values of 0, and 100 for GIPRCNT values of -100.

Compound | growth
Clc1cccc(/C=N/Nc2nc(N/N=C/c3cccc(Cl)c3)nc(N3CCOCC3)n2)c1 | 29.8% (inactive)
O=C1C(SCc2ccccc2)=C(Cl)CN1c1ccc(Cl)cc1 | 88.1% (inactive)
COc1ccc2c(c1)c(-c1nn3cc(-c4ccncc4)nc3s1)cn2C | 114% (inactive)
Cc1ccc(NC(=O)Nc2nc3ccc([N+](=O)[O-])cc3s2)cc1 | 14.8% (inactive)
CN1CCN(c2ccc(C(=O)/C=C/c3cc(F)cc(C(F)(F)F)c3)cc2)CC1 | 96.3% (inactive)
CCN(CC)c1ccc(/C=N/NC(=O)c2ccc(S(N)(=O)=O)cc2)c(O)c1 | 20.6% (inactive)
O=C(/C=C/c1cccc(F)c1)c1cccc(OCCCOc2cccc(C(=O)/C=C/c3cccc(F)c3)c2)c1 | 106% (inactive)
Cc1ccc(S(=O)(=O)c2nc(-c3ccc(F)cc3)oc2S(C)(=O)=O)cc1 | 79.8% (inactive)
COc1ccc2c(c1)C=CC1(O2)Oc2ccc(OC)cc2C=C1C (stereo not given) | 54.2% (inactive)
Cc1cc2nc3c4cc(C#N)ccc4n(CCN(C)C)c3nc2cc1C | -50.1% (active)
CCOP(=O)(OCC)OC[C@]12CCC(C)(C)C[C@H]1C1=CC[C@@H]3[C@@]4(C)CC[C@H](OP(=O)(OCC)OCC)C(C)(C)[C@@H]4CC[C@@]3(C)[C@]1(C)CC2 | 78.9% (inactive)
Clc1ccc2[nH]cc(-c3nn4cc(-c5ccncc5)nc4s3)c2c1 | 53.8% (inactive)
CCOc1cccc(/C(N)=N/C(N)=N/c2nc3ccccc3s2)c1 | 105% (inactive)
CC(C)(C)c1cc(NC(=O)Nc2ccc(-c3cn4c5c(sc4n3)CCc3c[nH]cc3-5)cc2)no1 | 23.1% (inactive)
O=C(Nc1ccc(Cl)c(C(F)(F)F)c1)Nc1ccc2c(ccn2C(=O)c2cccc(F)c2)c1 | 46.6% (inactive)
O=C(CCCCCCN1CC(=O)N2[C@@H](c3ccc(Cl)s3)c3[nH]c4ccccc4c3C[C@H]2C1=O)NO | 37.2% (inactive)
C=C(C)[C@@H]1CC[C@]2(C(=O)O)CC[C@]3(C)[C@H](CC[C@@H]4[C@@]5(C)C/C(=C/c6ccccn6)C(=O)C(C)(C)[C@@H]5CC[C@]43C)[C@@H]12 | 64% (inactive)
Oc1[nH]c2ccc(Cl)cc2c1N=Nc1nc(N=Nc2c(O)[nH]c3ccc(Cl)cc23)nc(N2CCOCC2)n1 | 55% (inactive)
Cc1ccc(C(=O)Nc2ccc(CNCCN3CCOCC3)c(C(F)(F)F)c2)cc1C#Cc1cnc2cccnn12 | -6.46% (active)
O=C(CCCCCCN1CC(=O)N2[C@@H](C3CC3)c3[nH]c4ccccc4c3C[C@H]2C1=O)NO | 32.3% (inactive)

Compound | growth
O=C(CSc1nc2ccccc2c(=O)n1-c1ccccc1)N/N=C/c1ccc(Oc2ccc(Br)cc2)cc1 | 70.9% (inactive)
O=C(CSc1nnc(-c2cccs2)n1-c1ccccc1)Nc1ccccc1F | 81.1% (inactive)
COc1ccc2[nH]cc(/C=N/Nc3ccnc4cc(Cl)ccc34)c2c1 | -100% (active)
Oc1[nH]c2ccc(Cl)cc2c1N=Nc1nc(N=Nc2c(O)[nH]c3ccc(Cl)cc23)nc(N2CCCCC2)n1 | 97.5% (inactive)
Cc1ccc(/C(N)=N/C(N)=N/c2nc3ccccc3s2)cc1 | 116% (inactive)
C#C[C@]1(O)CC[C@H]2[C@@H]3CC=C4c5sc(Nc6ncccc6C)nc5CC[C@]4(C)[C@H]3CC[C@@]21C | -78.7% (active)
Cc1cc2nc(C(Cl)Cl)nc(-c3ccc(S(=O)(=O)N(C)C)cc3)n2n1 | 59.3% (inactive)
CN(C)c1ccc(-c2cc(-c3c[nH]c4ccccc34)nc(N)c2C#N)cc1 | 59.8% (inactive)
Cc1csc(/N=C(N)/N=C(\N)c2cccc(C#N)c2)n1 | 74.6% (inactive)
CN1CCN(c2ccc(Nc3nc(NCCNS(=O)(=O)c4ccc5ccccc5c4)c4sccc4n3)cc2)CC1 | 74.4% (inactive)
CC(Nc1c(C#N)cnc2ccc(-c3cncc(O)c3)cc12)c1ccccc1 (stereo not given) | 3.08% (active)
COc1ccccc1/C=C1\Oc2ccc(O)c(O)c2C1=O | 94% (inactive)
NS(=O)(=O)c1nnc(/N=C/c2c(O)[nH]c3ccccc23)s1 | 114% (inactive)
CC1(C)CC[C@]2(C(=O)O)CC[C@]3(C)C(=CC[C@@H]4[C@@]5(C)CC[C@H](NOCCCN)C(C)(C)[C@@H]5CC[C@]43C)[C@@H]2C1 | 87.4% (inactive)
CCOC(=O)c1c(NCC(=O)Nc2cccc([N+](=O)[O-])c2)sc(C(C)=O)c1C | 2.62% (active)
CC(C)(C)OC(=O)NCc1ccc(CNc2c([N+](=O)[O-])cnc3ccccc23)cc1 | 89.4% (inactive)
C#CCOc1ccc(/C=N/Nc2nc(-c3ccc(OC)cc3)cs2)cc1 | 102% (inactive)
CN1CCN(c2ccc(Nc3nc(NCCNC(=O)c4ccc(F)cc4)c4sccc4n3)cc2)CC1 | -8.89% (active)
COc1ccc(C2c3[nH]c4ccc(Cl)cc4c3CCN2c2oc(CO)nc2C#N)cc1 (stereo not given) | 60.1% (inactive)
COc1ccccc1/C=C/C(=O)c1nnn(-c2ccc(F)cc2)c1C | 75.2% (inactive)
